# Data published in PubChem BioAssay AID624256 (NMMLSC, 2012).
# The campaign covered roughly 360,000 compounds. About 3,700 (1%) were called active. Another 2% or so got no clear call; they are omitted. This is one part of a sample in which actives are shown more often than they occur.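 How the source made its calls: active means normalized GFP-positive differentiation at or above the plate's own cutoff, the solvent-only control mean plus 3 SD; inconclusive means no clear call, values can overlap the other calls; inactive means the rest.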
# Test: induction of myeloid progenitor differentiation, primary screen, cell-based, flow cytometry, MLPCN library (AID 624256);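 on GFP+ MAC1+ double positive: cells exposed to compound for four days before flow analysis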;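 on normalized GFP-positive differentiation: cells exposed to compound for four days before flow analysis; 0% = DMSO wells and 100% = fulvestrant positive control at 5 µM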
# Conditions: ER-HoxA9 myeloid progenitors, lysozyme-GFP differentiation, at 10 µM; GFP+ MAC1+ double positive: measured here: differentiation confirmed by MAC1 staining, stronger effect = higher value; normalized GFP-positive differentiation: stronger effect = higher value
SMILES,GFP+ MAC1+ double positive,outcome,normalized GFP-positive differentiation
CCOC(=O)CSc1nnc(CNC(=O)c2cccs2)n1-c1ccccc1,1.4%,inactive,
CCOC(=O)N1CCN(C(=O)C[C@@H]2C[C@@]3(C(=O)OC)CC(C)(C)CC=C3N(Cc3ccco3)C2=O)CC1,1.2%,inactive,
CCOC(=O)/C=C/C(=O)OCC(=O)NC(c1ccccc1)c1ccccc1,0.4%,inactive,
CCOC(=O)[C@]12CCCC=C1N(CCC1=CCCCC1)C(=O)[C@H](CC(=O)NCCCCc1ccccc1)C2,2.2%,inactive,
Cc1cccc(-n2c(SCC(=O)Nc3cccc(S(=O)(=O)NC4=NCCCCC4)c3)nc3ccccc3c2=O)c1C,2.9%,,30% (active)
O=C(O)c1ccc(NN=CC2=C(N3CCOCC3)/C(=C/c3ccccc3)CC2)cc1,0.1%,inactive,
CO[C@@H]1CN(C)C(=O)c2cc(NC(=O)C3CC3)ccc2OC[C@H](C)N(C(=O)CN2CCOCC2)C[C@@H]1C,1.2%,inactive,
Cc1cc(NC(=O)CCN2CCN(Cc3ccccc3)CC2)ccc1Br,0.5%,inactive,
CC(C)C[C@@H](COCc1ccc(Cl)cc1)N1CCN(C(=O)c2ccc(Cl)cc2Cl)CCC1=O,0.8%,inactive,
C=CCC[C@@H](CCCCC)OC(=O)/C=C/[C@@H](O)[C@H](O)C[C@H](O)CC=C,0.4%,inactive,
O=C(Cc1csc(Nc2nc(=S)[nH]c3ccccc23)n1)NCCCN1CCN(c2cccc(Cl)c2)CC1,1%,inactive,
COC(=O)C[C@@H]1C=C[C@@H](NS(=O)(=O)c2cccc(OC)c2)[C@@H](CO)O1,1.6%,inactive,
COc1ccc(C(c2nnnn2C2CCCC2)N2CCN(C/C=C/c3ccccc3)CC2)cc1 (stereo not given),0.9%,inactive,
CCCCn1c(N)c(N(CCOC)C(=O)c2cccc(S(=O)(=O)N3CCCCC3)c2)c(=O)[nH]c1=O,0.5%,inactive,
CC(C)(C)C1CCC(=O)N2CCC[C@]2(c2ccccc2)C1 (stereo not given in full),1%,inactive,
Cc1cccc(C)c1NC(=O)COC(=O)c1ccccc1O,0.5%,inactive,
COc1ccc(C2C(C#N)=C(N)N(c3ncn[nH]3)C3=C2C(=O)CCC3)cc1 (stereo not given),0.3%,inactive,
Cc1ccc(C(=O)Cc2nnc(C)s2)cc1,0.7%,,113% (active)
Cc1ccc(NC(=O)CCN2C(=O)c3ccccc3C2=O)cc1C,0.6%,inactive,
Nc1ccc(C(=O)Nc2ccccc2N)cc1,1.3%,,21.2% (active)
Cc1cccnc1C(NC(=O)C1CCN(Cc2ccc(Cl)c(Cl)c2)CC1)c1ccc(Cl)cc1 (stereo not given),0.8%,inactive,
O=C(COC(=O)Cn1cnc2ccccc2c1=O)NCc1ccccc1Cl,0.9%,inactive,

SMILES,GFP+ MAC1+ double positive,outcome,normalized GFP-positive differentiation
O=C(Nc1cccc2ccccc12)c1[nH]c(-c2ccccc2)c2c1C(=O)N(C1CC1)C2=O,1.2%,inactive,
COc1ccc(/C=C2\SC(=S)N(CCC(=O)N3CCOCC3)C2=O)cc1OC,0.9%,inactive,
Cc1ccc2[nH]c(=O)c(-c3nc4c(C)cccn4c3NCc3ccco3)cc2c1,0.8%,inactive,
Cc1cccn2c(=O)c(/C=C3\SC(=S)N(CC(C)C)C3=O)c(NCCCOC(C)C)nc12,6%,,235% (active)
CN(C)C(CNC(=O)c1cccc(S(=O)(=O)N2CCc3ccccc3C2)c1)c1ccccc1 (stereo not given),0.7%,inactive,
S=C(NCCCc1cnc[nH]1)NCCCN(Cc1ccc(Cl)c(Cl)c1)c1ccc(Br)cn1,1.1%,inactive,
Fc1cccc(Cc2c(-c3cccc(Cl)c3)nc3ccc(Br)cn23)c1,0.4%,inactive,
CC(C)(O)C#Cc1ccc(CNC[C@H]2O[C@@H](n3cnc4c(=O)[nH]c(N)nc43)[C@H](O)[C@@H]2O)s1,0.8%,inactive,
O=S1(=O)CC(N2CCN(CCO)CC2)CN1Cc1cn(Cc2cccc(Cl)c2)nn1 (stereo not given),1.8%,inactive,
CN1C[C@@H](CO)O[C@@H](n2cnc3c(N4CCN(CCO)CC4)ncnc32)C1,1.5%,inactive,
CCOC(=O)C(C(=O)OCC)C(C#N)c1ccccc1 (stereo not given),3.3%,,9.91% (active)
COc1ccccc1N(CC(=O)Nc1ccccc1C(=O)N1CCCC1)S(C)(=O)=O,0.3%,inactive,
CC(=O)Nc1cc(-c2cccc(CO)c2)cn2c(-c3cccc(C(F)(F)F)c3)cnc12,0.8%,inactive,
CC(C(=O)O)N1C(=O)c2cccc3cccc1c23 (stereo not given),1.4%,inactive,
Cc1ccc(NC(=O)CCC(=O)c2ccc(Br)cc2)cc1,0.4%,inactive,
CCCCc1c(-c2ccc(Br)cc2)ncn1CCc1ccccc1OC,2.9%,inactive,
Cc1cc2nc(C)n(CCCNC(=O)Nc3ccccc3)c2cc1C,1.2%,,33% (active)
CCOC(=O)c1ccc(-c2ccc3ncnc(N(C)Cc4sccc4C)c3c2)o1,2%,inactive,
COc1ccc(NCCc2ccccn2)cc1,0.7%,inactive,
CC(C)C[C@H]1CNC(=O)C(=O)N1C[C@H]1CCCN1C[C@H](Cc1ccc(O)cc1)N1C[C@H](CC(C)C)N(CC2CCCCCC2)C(=O)C1=O,1.3%,inactive,
CCOC(=O)N1CCN(C(=O)c2ccc3c(=O)n(CCc4ccc(OC)c(OC)c4)c(=O)[nH]c3c2)CC1,6.8%,,56% (active)
CCN(CC)S(=O)(=O)c1ccc(N2CCCC2)c(NC(=O)c2ccc([N+](=O)[O-])o2)c1,5.1%,,56% (active)

SMILES,GFP+ MAC1+ double positive,outcome,normalized GFP-positive differentiation
Cc1ccc(Nc2nc(N)nc(CSc3nnc(C)s3)n2)cc1,0.4%,inactive,
Cc1ccc(-c2nc(C#N)c(NCCCn3ccnc3)o2)cc1,2.5%,,10.9% (active)
COc1ccc(COC[C@H](CC(C)C)N2CCN(C(=O)c3cccc(C(F)(F)F)c3)CCC2=O)cc1,0.4%,inactive,
Cc1ccc(C)c(S(=O)(=O)N2CCN(C(=O)Nc3ccccc3)CC2)c1,0.3%,inactive,
CC(=O)OCC(C)n1c(=O)c2ccccc2n1C(C)=O (stereo not given),1%,inactive,
O=C(C(=O)N1CCC(c2ccccc2)CC1)c1ccccc1,2.1%,inactive,
COc1ccc(C2OC(CCc3ccccc3)Cc3[nH]c(=S)[nH]c(=O)c32)cc1 (stereo not given),1.5%,inactive,
Cc1ccc(C)c(S(=O)(=O)N2CCN(c3ncnc4sccc34)CC2)c1,2.8%,,41.1% (active)
COc1c(C)cc(C(O)c2ncc(-c3cccc(C(F)(F)F)c3)[nH]2)cc1C (stereo not given),1.2%,inactive,
CNC(=S)NNC(=O)c1sccc1OCc1ccccc1,2.8%,,6.37% (active)
Nc1ccccc1SC(C[N+](=O)[O-])c1ccccc1 (stereo not given),1.1%,inactive,
O=C1NC[C@H](CCCCN2C[C@H](Cc3ccccc3)N(Cc3ccccc3)C(=O)C2=O)N(CCc2ccc(O)cc2)C1=O,1%,inactive,
CCc1nc2c(OCc3ccccc3)cccn2c1N(C)C(=O)c1ccco1,1.6%,inactive,
COc1ccc(S(=O)(=O)N2CCOCC2)cc1C(=O)Nc1nc2ccccc2s1,27.7%,,33.1% (active)
CCOC(=O)[C@]12CCCC=C1N(CCC1=CCCCC1)C(=O)[C@H](CC(=O)N1CCCCC1)C2,3%,inactive,
Cc1nc2c(OCC(=O)C(C)(C)C)cccn2c1N(C)Cc1cccs1,2.1%,inactive,
CC(=O)C1=C(C)NC(C)=C(C(C)=O)C1c1cn(-c2ccccc2)nc1-c1cccs1,0.7%,inactive,
COC(=O)c1ccc2nc(-c3ccc(F)cc3)c(Cc3ccc(C)cc3)n2c1,0.7%,inactive,
CCCCn1nnnc1C(c1cccc(OC)c1OC)N1CCN(C/C=C/c2ccccc2)CC1 (stereo not given),1%,inactive,
Cn1nc(C(F)(F)F)c2cc(C(=O)N3CCOCC3)sc21,0.1%,inactive,
CC1CCCC(NC(=O)c2cc(S(=O)(=O)N3CCCCC3)ccc2Cl)C1C (stereo not given),1.2%,inactive,
N#C/C(=C/c1ccc(N2CCOCC2)o1)C(=O)N1CCOCC1,0.4%,inactive,

SMILES,GFP+ MAC1+ double positive,outcome,normalized GFP-positive differentiation
COC(=O)Cc1ccc(NC(=S)NCc2ccco2)cc1,0.6%,inactive,
COC(=O)CCCCC1=CCC2C(=O)C=C(O)C2C1 (stereo not given),1.6%,inactive,
COc1cccc(NC(=O)[C@H](Cc2c[nH]c3ccccc23)NC(=O)[C@@H]2Cc3ccccc3CN2)c1,5.1%,,8.43% (active)
Cc1cccc(OCC(=O)Nc2ccccc2F)c1,0.3%,inactive,
O=c1c(F)cn(C2CCCO2)c(=O)n1Cc1ccccc1Cl (stereo not given),11.2%,inactive,
COc1ccccc1C(=O)Nn1c(-c2cccs2)nc2ccccc2c1=O,0.5%,inactive,
O[C@H]1C[C@H](c2ccc(Cl)cc2)N(Cc2cccs2)C[C@@H]1n1cc(C2CC2)nn1,3.6%,,19.2% (active)
O=S1(=O)CC(N2CCN(CCO)CC2)CN1C1CCCC1 (stereo not given),1%,inactive,
COC(=O)Cc1ccc(OC2(C)CCN(Cc3ccc4c(c3)OCCO4)C2)cc1 (stereo not given),2.5%,inactive,
COc1cc(N=Cc2c(O)[nH]c3ccccc23)cc(OC)c1OC,16.7%,,15.8% (active)
O=C(NNC(=S)NCc1ccco1)C(c1ccccc1)c1ccccc1,5.5%,,175% (active)
CCOC(=O)N1CCN(C(=O)C[C@@H]2C[C@@]3(C(=O)OC)CCCCC=C3N(CCC3=CCCCC3)C2=O)CC1,1.2%,inactive,
CN(Cc1ccccc1F)c1cc2c(c3c1ccn3C)C1CCC2O1 (stereo not given),2.1%,inactive,
O=C1OCCOC2CCCc3oc(-c4ccccc4)c1c32 (stereo not given),0.1%,inactive,
CCc1nc2oc3ccccc3c(=O)c2c(=O)n1Cc1ccc(OC)cc1,3.7%,,16.2% (active)
Nc1cc(=O)n(Cc2ccccc2)c(=O)n1Cc1ccccc1,1.4%,inactive,
COCCCn1cc(CN2CC(N(C)C)CS2(=O)=O)nn1 (stereo not given),0.8%,inactive,
CCN1C[C@@H]2[C@@H]3C(=O)N(C)C(=O)[C@@H]3[C@](C)(C1=O)N2C(=O)c1ccccc1,10.9%,,43.5% (active)
O=S1(=O)CCN2C(=N1)SC1=C2CCN(Cc2ccccc2)C1,0.5%,inactive,
